# Data as given in PubChem BioAssay (NCATS).
# Records with an inconclusive call do not appear. Active and inactive are the calls of the source. Calls come from the whole dose curve; as a rule, active = well fitted curve in the direction sought with a large enough effect; inconclusive = small, poorly fitted or top-dose-only effect, or another doubt; inactive = no such curve, though single readings can be large; an effect the other way counts as inactive or inconclusive.
# System: not listed separately
# Assay: Cellular Toxicity (caspase-3) N2a (AID 665);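 note: compound exposure lasted 16 h at 37 °C before readout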
# Conditions: N2a cells, luminescence, normalized: DMSO 0%, 10 µM staurosporine 100%; series mostly up to 92.2 µM; caspase-3 activation: at the top concentration
# Outline: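 N2a cells, 1500/well, 5 h settle at 37 °C; cpd 16 h, 37 °C; Caspase-Glo 3/7, 1 h RT; luminescence. Norm: DMSO = 0, 10 uM staurosporine = 100%. AC50, Hill fit.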
SMILES,caspase-3 activation,outcome
Cc1cn([C@H]2C[C@H](N=[N+]=[N-])[C@@H](CO)O2)c(=O)[nH]c1=O,0.158% (inactive),
Cc1cn([C@H]2C=C[C@@H](CO)O2)c(=O)[nH]c1=O,,inactive
COc1ccc(CCN(C)CCCC(C#N)(c2ccc(OC)c(OC)c2)C(C)C)cc1OC (configuration not stated),-1.58% (inactive),

# System: not listed separately
# Assay: Cellular Toxicity (caspase-3) NIH 3T3 (AID 666);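 note: caspase signal read after 16 h compound exposure; 0% = DMSO basal and 100% = 100 µM tamoxifen stimulation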
# Conditions: NIH 3T3 caspase-3 activation, apoptosis/toxicity, 0% DMSO, 100% is 100 µM tamoxifen; series mostly up to 92.2 µM; caspase-3 activation: at the top concentration
# Outline: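 Luminescence from aminoluciferin released by caspase-3/7 cleavage of a peptide substrate served as read-out. Mouse fibroblast NIH 3T3 cells were exposed to compounds over a concentration range for 16 hours, and AC50 values came from standard Hill modelling.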
SMILES,caspase-3 activation,outcome
Cc1cn([C@H]2C[C@H](N=[N+]=[N-])[C@@H](CO)O2)c(=O)[nH]c1=O,1.4% (inactive),
Cc1cn([C@H]2C=C[C@@H](CO)O2)c(=O)[nH]c1=O,,inactive
COc1ccc(CCN(C)CCCC(C#N)(c2ccc(OC)c(OC)c2)C(C)C)cc1OC (configuration not stated),-2.31% (inactive),

# System: not listed separately
# Assay: Cellular Toxicity (caspase-3) Renal Proximal Tubule (AID 667);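 note: cells exposed to compound for 16 hours at 37 °C before detection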
# Conditions: renal proximal tubule cells, primary cells freshly taken from rat, solvent-only wells 0%, staurosporine 100%; series mostly up to 91.7 µM; caspase-3 activation: at the top concentration
# Outline: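 Caspase 3/7 activation measured by luminescent aminoluciferin release in primary rat proximal tubule cells after 16 hr compound exposure at 37 °C. AC50 from Hill-fitted concentration-response, scaled between DMSO and 10 uM staurosporine.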
SMILES,caspase-3 activation,outcome
Cc1cn([C@H]2C[C@H](N=[N+]=[N-])[C@@H](CO)O2)c(=O)[nH]c1=O,15% (inactive),
Cc1cn([C@H]2C=C[C@@H](CO)O2)c(=O)[nH]c1=O,,inactive
COc1ccc(CCN(C)CCCC(C#N)(c2ccc(OC)c(OC)c2)C(C)C)cc1OC (configuration not stated),-4.3% (inactive),

# Molecular target: Guanine nucleotide-binding protein G(i) subunit alpha-1 (Homo sapiens) (UniProt P63096)
# Assay: qHTS Assay for Inhibitors of RGS12 GoLoco Motif Activity (Green Fluorophore) (AID 879); note: potency is the fitted concentration of half-maximal effect;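 for activity, negative = inhibition: 0% = labeled peptide with Gαi1 and full inhibition = labeled peptide alone without protein; negative values mean loss of peptide binding seen as reduced polarization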
# Conditions: Galphai1/FITC-RGS12 GoLoco peptide, fluorescence polarization; series mostly up to 57.1 µM; activity, negative = inhibition: at the top concentration
# Outline: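 Fluorescence polarization assay: 50 nM Gαi1 with 10 nM FITC-labeled RGS12 GoLoco peptide in 10 mM Tris pH 7.5, 150 mM NaCl, 0.1 mM GDP, 0.05% NP40, 10 min at room temperature with compound.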
# Guanine nucleotide-binding protein G(i) subunit alpha-1 (Homo sapiens), sequence (P63096 whole entry, looked up): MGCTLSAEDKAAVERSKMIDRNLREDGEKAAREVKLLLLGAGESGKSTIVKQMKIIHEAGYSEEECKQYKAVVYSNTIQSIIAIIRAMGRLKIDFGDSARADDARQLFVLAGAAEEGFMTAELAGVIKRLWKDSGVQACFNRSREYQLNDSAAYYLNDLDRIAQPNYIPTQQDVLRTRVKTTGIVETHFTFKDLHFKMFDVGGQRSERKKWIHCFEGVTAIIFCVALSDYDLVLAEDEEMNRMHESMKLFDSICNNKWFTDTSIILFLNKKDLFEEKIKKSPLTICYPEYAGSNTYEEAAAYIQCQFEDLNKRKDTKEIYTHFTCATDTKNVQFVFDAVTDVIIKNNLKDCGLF
SMILES,"activity, negative = inhibition",Potency
CN1CCN(C2=Nc3cc(Cl)ccc3Nc3ccccc32)CC1,-23.6% (inactive),
Cc1cc(C(C)(C)C)c(O)c(C)c1CC1=NCCN1,-5.74% (inactive),
Cc1ccc(C(=O)Nc2ccc(S(=O)(=O)O)c3cc(S(=O)(=O)O)cc(S(=O)(=O)O)c23)cc1NC(=O)c1cccc(NC(=O)Nc2cccc(C(=O)Nc3cc(C(=O)Nc4ccc(S(=O)(=O)O)c5cc(S(=O)(=O)O)cc(S(=O)(=O)O)c45)ccc3C)c2)c1,2.54% (inactive),
O=c1c(O)c(-c2ccc(O)c(O)c2)oc2cc(O)cc(O)c12,5.46% (inactive),
CN(C)C(=O)C(CCN1CCC(O)(c2ccc(Cl)cc2)CC1)(c1ccccc1)c1ccccc1,-7.96% (inactive),
CNCCCC12CCC(c3ccccc31)c1ccccc12,3.84% (inactive),
O=C1c2c(O)ccc(O)c2C(=O)c2c(NCCNCCO)ccc(NCCNCCO)c21,-2.98% (inactive),
NCCCCCC(=O)O,2.35% (inactive),
OCCN1CCN(CCCN2c3ccccc3Sc3ccc(C(F)(F)F)cc32)CC1,-21.7% (inactive),
CN(C)CCOC(c1ccccc1)c1ccccc1,-14.5% (inactive),
NCCc1cnc[nH]1,-18.7% (inactive),
CN(C)CCC=C1c2ccccc2C=Cc2ccccc21,-6.43% (inactive),
CN(C)c1nc(N(C)C)nc(N(C)C)n1,-7.5% (inactive),
OCCN(CCO)c1nc(N2CCCCC2)c2nc(N(CCO)CCO)nc(N3CCCCC3)c2n1,,10 µM (active)
CN1CCN(CCCN2c3ccccc3Sc3ccc(Cl)cc32)CC1,-21.8% (inactive),
NC12CC3CC(CC(C3)C1)C2,-13.4% (inactive),
O=C(c1ccc(F)cc1)C1CCN(CCn2c(=O)[nH]c3ccccc3c2=O)CC1,5.51% (inactive),
Cn1cnc2c1c(=O)[nH]c(=O)n2C,2.44% (inactive),
O=C(CCCN1CCC(O)(c2ccc(Cl)cc2)CC1)c1ccc(F)cc1,-10.3% (inactive),
Cc1cn([C@H]2C=C[C@@H](CO)O2)c(=O)[nH]c1=O,-22.4% (inactive),
NC(=O)NO,-16.4% (inactive),
Cn1ccc2cc3c(cc21)CCN3C(=O)Nc1cccnc1,-11.8% (inactive),
Cc1cc(C(C)(C)C)cc(C)c1CC1=NCCN1,3.6% (inactive),
